PubChem BioAssay AID686979 (National Center for Advancing Translational Sciences (NCATS), 2013)
Hit rate of the full screen: of about 420,000 compounds, about 50,000 (12%) were called active. Inconclusive results (about 26%) are left out. The entries come from a sample that favours actives as a whole. Values without a mark were called inactive. The call rests on the fitted dose curve; in most records, active means well fitted inhibition curve with a large enough effect; inconclusive means small, poorly fitted or top-dose-only effect; inactive means flat fitted curve, though single readings scatter.

Assay: qHTS for Inhibitors of human tyrosyl-DNA phosphodiesterase 1 (TDP1): qHTS in cells in presence of CPT; further: nearly all actives have a fitted effect of over 55% in size
Conditions: chicken DT40 Tdp1-/-;hTDP1 cells + 20 nM CPT, ATP luminescence, 48 h; series mostly up to 46.2 µM; activity change, negative = growth inhibition: at the top concentration
Procedure, shortened: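 Cell growth measured by CellTiter-Glo luminescence after a minimum 48 h, 37 C compound exposure with 20 nM CPT in Tdp1-knockout DT40 cells stably expressing hTDP1, seeded 400/well; qHTS titration format.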
On the % scale 0 is the no-effect control and ±100 the full control effect; potency means the concentration at half of the fitted maximal effect.

Compound | activity change, negative = growth inhibition [%] | Potency
Cc1ccc(CNC(=O)Nc2nnc([C@H]3C[C@H](O)[C@@H](CO)O3)s2)cc1 | 1.01 | –
O=Cc1cn(Cc2ccccc2)nc1-c1cccnc1 | -0.314 | –
N#CCc1ccc(OC(=O)c2cccnc2)cc1 | -0.983 | –
O=C1OC(Oc2ccc(Br)cc2)(c2ccccc2)c2ccccc21 (centres undefined) | -0.929 | –
COc1ccc(CN2CCN(Cc3ccc(OC)c(OC)c3OC)CC2)cc1 | 4.44 | –
CC(C)(C)c1ccc(C(=O)NCCC(=O)NCc2ccco2)cc1 | -27.3 | –
O=C(Cn1nc(C(=O)O)c2ccccc2c1=O)Nc1ccc(F)cc1 | -16.6 | –
Cc1cc(NC(=O)CCC(=O)N(Cc2ccccc2)C(C(=O)NC2CCCC2)c2ccc(C)o2)no1 (centres undefined) | -23.4 | –
Cc1ccc(NC(=O)CCOc2ccccc2)cc1S(=O)(=O)Nc1ccccc1Cl | -1.11 | –
Cc1ccc(OCC(=O)OCc2cc(=O)n3nc(C4CC4)sc3n2)cc1C | 4.85 | –
COc1ccc(-n2c(SCC(=O)Nc3ccc(Cl)c(C)c3)nc3n[nH]c(C)c3c2=N)cc1 | – | 13 µM (active)
CC(C)Oc1c(Br)cc(Br)cc1/C=N/NC(N)=S | – | 16.4 µM (active)
Cc1ccc(C(C)C)c(OCCSc2nc3ccccc3n2CC(=O)O)c1 | -6.59 | –
CC12CCC(C(=O)N(NC(=O)c3ccccc3O)C1=O)C2(C)C (centres undefined) | – | 20.6 µM (active)
Nc1ccccc1Sc1ccc(C(F)(F)F)cc1[N+](=O)[O-] | -16.5 | –
CSc1n[nH]c(-c2ccco2)n1 | 2.51 | –
CC(NC(=S)NC1CCCCC1)C(c1ccccc1)N1CCOCC1 (centres undefined) | -22.3 | –
CC(C)=C1SC(N2CCN(c3ccc(C)c(Cl)c3)CC2)=NC1=O | -1.1 | –
COc1ccc(NC(=O)COC(=O)c2n[nH]c3ccccc23)c(OC)c1 | -22.8 | –
COc1ccccc1CNC(=O)CCCn1c(=O)c2ccccc2n(CC(=O)Nc2ccc(C)cc2Cl)c1=O | – | 14.6 µM (active)
O=c1ccc2cc(S(=O)(=O)NCCCc3ccccc3)ccc2[nH]1 | -0.674 | –
COc1cccc(-c2sc3ccc(OC)cc3c2-c2ccc(OCCN3CCCCC3)cc2)c1 | – | 18.4 µM (active)
Cc1ccc(-n2ncc3c(=O)n(-c4ccc(C)c(C)c4)c(-c4ccco4)nc32)cc1 | – | 18.4 µM (active)
CSc1ccc(CCNC(=O)c2cnn(-c3ccccc3)c2-n2cccc2)cc1 | – | 18.4 µM (active)
CCOC(=O)c1ccc2[nH]c3c(c2c1)CCCC3NC=O (centres undefined) | -24.5 | –

Compound | activity change, negative = growth inhibition [%] | Potency
COc1cccc(NC(=O)c2ccc(S(=O)(=O)N(C)C)cc2)c1 | -1.56 | –
CCCc1cc(=O)[nH]c(SCC(=O)N2C(C)CCCC2C)n1 (centres undefined) | 6.83 | –
Cc1ccc(NC(=O)CSc2nnc(COc3ccccc3C)o2)cc1 | -0.121 | –
O=C1CN(C(=O)Nc2ccccc2C(F)(F)F)C(c2ccccc2)c2c(sc3c2CCCC3)N1 (centres undefined) | – | 20.6 µM (active)
CCN1C(=O)[C@@H]2[C@@H](c3ccc(-c4cccc(Cl)c4)cc3)N3CCC[C@@]3(C(=O)OC)[C@@H]2C1=O | – | 14.6 µM (active)
NC(=O)COc1ccc2c3c(c(=O)oc2c1)CCCCC3 | -25.1 | –
C=CCN1C(=O)C2(OCCCO2)c2cccc(Cl)c21 | -7.94 | –
CC(=O)Nc1ccc(NC(=O)C(C)OC(=O)C2CC(=O)N(CCc3ccccc3)C2)cc1 (centres undefined) | 2.76 | –
CCC1CCCCN1S(=O)(=O)Cc1ccccc1Cl (centres undefined) | -0.993 | –
O=C(NC(=S)NC1CCSC1=O)c1ccccc1F (centres undefined) | 5.66 | –
CC1(C(=O)NS(=O)(=O)c2ccc(Cl)cc2)CCN1C(=O)CC1CCCC1 (centres undefined) | -21.5 | –
CSc1c(SCc2ccccc2)cnn(Cc2ccccc2)c1=O | 4.13 | –
COc1ccc(CCNC(=O)COC(=O)c2cnc(Cl)c(Cl)c2)cc1 | -10.5 | –
COc1ccc(-c2nc3cc([N+](=O)[O-])ccc3o2)cc1OC | 27.4 | –
O=C(CN1CCOC1=O)N1CCCC(Nc2ccc(F)c(F)c2)C1 (centres undefined) | 5.44 | –
Cc1nnc(N/N=C/c2ccccn2)[nH]c1=O | – | 4.61 µM (active)
Cc1cccc(N(C(=O)c2csnn2)C(C(=O)NCc2ccccc2)c2ccncc2)c1 (centres undefined) | -22 | –
Cc1c(Cl)cccc1NC(=O)C1CCCN(C(=O)c2cnn(-c3ccccc3)c2-n2cccc2)C1 (centres undefined) | – | 23.1 µM (active)
COc1ccc(Cl)cc1N(CC(=O)N/N=C/c1ccc(OCC(N)=O)cc1)S(C)(=O)=O | -1.8 | –
CCC(=O)Nc1ccc(-c2ccc(N3CCCCC3)nn2)cc1 | -27.5 | –
CN(CC(=O)Nc1ccc(S(=O)(=O)N2CCCC2)cc1)Cc1ccc(Cl)c(Cl)c1 | -74.4 | –
CCn1c(=O)cc(SCC(=O)NCc2ccc3c(c2)OCO3)c2ccccc21 | -32.1 | –
O=C(NCC(=O)N(CC1CCCO1)C(C(=O)NC1CCCCC1)c1ccccc1)c1ccco1 (centres undefined) | -3.29 | –
NC(=O)C1=C[C@@H](c2ccc3c(c2)OCO3)C[C@@H](OCCCCO)O1 | 21.5 | –
O=C(NCCO)c1cccc(-c2cccc3nccn23)c1 | 8.69 | –

Compound | activity change, negative = growth inhibition [%] | Potency
O=[N+]([O-])c1ccc2nc(-c3ccccn3)[nH]c2c1 | – | 0.651 µM (active)
CN(c1ccccc1)S(=O)(=O)c1ccc(Cl)c(C(=O)OCC(=O)N2CCOCC2)c1 | 2.02 | –
COC(=O)c1cc(NC(=O)c2ccco2)ccc1N1CCOCC1 | 2.1 | –
O=C(/C=C/c1cccc(F)c1)NC1CC1 | 14.9 | –
Cc1ccc(C)c(N2CCN(C(=O)CCCCn3c(=O)[nH]c4ccccc4c3=O)CC2)c1 | – | 16.4 µM (active)
CC(C)(C)C(=O)OCc1nc(-c2ccc(O)c(O)c2)cs1 | – | 6.51 µM (active)
N/C(Cc1ccc([N+](=O)[O-])cc1)=N\OC(=O)C1CCCCC1 | -20.7 | –
O=C(NC1CCCC1)C1CC(=O)N(c2ccc(F)cc2)C1 (centres undefined) | -1.64 | –
Cc1cccc(N=C2NN=C(c3c[nH]c4ccccc34)CS2)c1 | -9.71 | –
Cc1nn(CC(=O)N2CCCCC2)c(=O)c2nn(-c3ccccc3)c(C)c12 | -16 | –
O=C(NCc1ccc(Cl)cc1)c1ccc2c(c1)nnn2C1CCCC1 | -26.8 | –
COCC(=O)N1CCc2ccc(NC(=O)c3ccccc3Cl)cc2C1 | 5.3 | –
C=CCn1c(=O)c(C(=O)Nc2ncccc2O)c(O)c2ccccc21 | 20.6 | –
Cc1ccc(C)c(N2CCN(C(=O)CCc3c(C)nc4c(c3C)c(=O)n(C)c(=O)n4C)CC2)c1 | -1.63 | –
COCCN1C(=O)c2oc3c(C)cc(C)cc3c(=O)c2C1c1cccc(O)c1 (centres undefined) | -26.3 | –
COc1cc(Nc2nc(-c3ccc(OC)c(OC)c3)nc3ccccc23)cc(OC)c1 | – | 5.8 µM (active)
COC(=O)C1=C(C(=O)OC)[C@@H]2N(C)c3ccccc3[C@@]23C[C@@H](C(=O)OC)N(C(=O)c2ccco2)C3=N1 | 2.69 | –
CC(=O)Nc1ccc(C(=O)CSc2nc3ccc(C)cc3[nH]2)cc1 | -0.86 | –
Cc1ccc(N2C(=O)C(Cc3ccccc3)NC2=S)cc1 (centres undefined) | -29.4 | –
Cc1nccn1-c1ccc(NC(=O)[C@H]2O[C@@H](n3ccc(=O)[nH]c3=O)[C@H](O)[C@@H]2O)cc1 | -11.3 | –
CCC(=O)N1CCc2cc(S(=O)(=O)NC(C(=O)N3CCc4ccccc4C3)C(C)C)ccc21 (centres undefined) | -21.2 | –
COc1nc(-c2ccc(Cl)cc2)ccc1-c1noc(-c2cccs2)n1 | 2.91 | –
Cc1nc(C)c(C(=O)N(c2ccc(C)c(C)c2)C(C(=O)NCc2ccco2)c2ccccc2)s1 (centres undefined) | -22.4 | –
Cc1nnsc1C(=O)N/N=C/c1ccccc1Cl | -6.37 | –
CCOC(=O)c1ccc(NC(=O)c2c(N)n(C)c(=O)[nH]c2=O)cc1 | -12.4 | –

Compound | activity change, negative = growth inhibition [%] | Potency
COc1ccc(NC(=O)CC2C(=O)OCC3CCCCN32)cc1Cl (centres undefined) | 3.07 | –
CN(CC(=O)NC1CCCC1)S(=O)(=O)c1cnc[nH]1 | -1.63 | –
CC(Sc1nc2cc(Cl)ccc2s1)C(=O)Nc1ccc2c(c1)OCO2 (centres undefined) | 5.21 | –
CC(=O)Nc1cccc(C(=O)OCN2C(=O)c3ccccc3C2=O)c1 | 0.81 | –
N#Cc1ccc(S(=O)(=O)NCC(=O)OCC(=O)NCCc2ccccc2)cc1 | 7.05 | –
Cc1nn(Cc2ccc(F)cc2)c(C)c1NC(=O)c1cccnc1Cl | 5.99 | –
CN1OC[C@@H]2CN(C(=O)c3cccc4ccccc34)[C@H](c3ccc(N4CCCCC4)cc3)C[C@@H]21 | -8.28 | –
CC(C)NC(=S)NN=C1CCCCCCCCCCC1 | – | 13 µM (active)
CC(C)OC(=O)c1c(NC(=O)c2ccco2)sc2c1CCCC2 | -1.92 | –
CC1CCCCC1NC(=O)/C(C#N)=C/C=C/c1ccccc1[N+](=O)[O-] (centres undefined) | – | 10.3 µM (active)
Cc1ccc(/C=C2\CCn3c2nc2cc(C(=O)O)ccc2c3=O)c(C)c1 | -6.72 | –
NC(=S)N/N=C/c1ccc([N+](=O)[O-])cc1 | -18.6 | –
Cc1ccccc1OCC(O)CN1CCN(c2ccccn2)CC1 (centres undefined) | 2.2 | –
CCOC(=O)c1c(C)[nH]c(C)c1C(=O)COC(=O)/C=C/c1cccc([N+](=O)[O-])c1 | -20.3 | –
COc1cc(C2/C(=C(\O)c3ccc4c(c3)CC(C)O4)C(=O)C(=O)N2Cc2ccco2)ccc1O (centres undefined) | 8.24 | –
COc1ncnc2c1ncn2CCCNCCN1CCOCC1 | 7.08 | –
CCCCNC(=O)C(C)N(CCN(C)C)C(=O)CCCCCN1C(=O)NC(c2ccc(Cl)cc2)C(C(=O)OCc2ccccc2)=C1C (centres undefined) | – | 7.31 µM (active)
Cc1cc(-c2ccccc2)n2nc(-c3ccccc3)cc2n1 | -2.08 | –
CCN1/C(=C\c2ccc3ccccc3[n+]2CC)Sc2cc(C)ccc21 | – | 0.184 µM (active)
Cc1ccc(-c2c(N)nc3ncccn23)cc1 | 6.29 | –
COc1ccc2c(c1)CCCO[C@]21O[C@H](CCO)C[C@H](O)[C@H]1O | -1.84 | –
COc1ccc(-c2cc(C(=O)N3CCN(c4ccc(F)cc4)CC3)no2)cc1 | -2.11 | –
Cc1nnc(SCC(=O)N2CCc3ccccc32)n1-c1ccccc1 | 7.14 | –
Cc1ccc(NC(=O)CN2CCc3ccccc3C2)cc1 | -11.7 | –
